# Laboratory results taken from PubChem BioAssay (EPA / NIEHS).
# Records with an inconclusive call do not appear. Some structures have more than one record in an assay (separate samples or runs), and their calls can disagree. Active and inactive are the calls of the source. How the source made its calls, unless noted: active means hit-call score of the fitted dose curve at least 0.9, where 1 is the maximum; inconclusive means response in the unintended direction; inactive means score below 0.9.
# Legend:
# [1] = tested on: Thyroperoxidase (TPO), gene 54314; experiment: CCTE_Simmons_AUR_rTPO: CCTE's Amplex UltraRed Assay for Thyroperoxidase (TPO) Inhibition, Simmons Lab (AID 2283662);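 on AC50: potency for loss of signal meaning inhibition of peroxidase activity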
# Outline: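 Endpoint is decreased Amplex UltraRed fluorescence after a 30-min, 37C reaction of rat thyroid microsomes with 300 uM H2O2. Eight test concentrations (5 nM–87.5 uM final) in 0.5% DMSO, three biological replicates each.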
# [2] = CCTE_Simmons_CellTiterGLO_HEK293T: Viability Assessment in CCTE's Assays for Thyroperoxidase (TPO) Inhibition, Simmons Lab (AID 2283665);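 on AC50: cells exposed to compound for 24 h before readout; actives reduce ATP signal below DMSO vehicle meaning cytotoxicity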
# Outline: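 Cytotoxicity counter-screen: human HEK293T cells in low-serum (1% FBS) medium receive test chemical, 5 nM to 87.5 uM final, for 24 h; ATP is quantified by luciferase luminescence.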
# [3] = Tanguay_ZF_120hpf_TR_legacy: (Legacy) Oregon State University Tanguay Lab 120 Hour Post-fertilization zebrafish Assay for Touch Response (AID 2283667)
# Outline: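 5D WT embryos; static exposure to 120 hpf, 28C, sealed/dark; DMSO 0.64% v/v final. TR scored present/absent; dead embryos excluded. Pos ctrl 5uM trimethyltin chloride.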
# [4] = CCTE_Padilla_ZF_144hpf_TERATOSCORE: (Legacy) CCTE's 144 Hour Post-fertilization zebrafish Assay Teratoscore, Padilla Lab (AID 2283679; active means hit-call score of the fitted dose curve at least 0.9, where 1 is the maximum; inactive means score below 0.9;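 on AC50: zebrafish embryos with chorions exposed by immersion from 6-8 hpf to 5 dpf with daily renewal; teratogenicity score from eye scoring of death hatching and malformations at 144 hpf; higher score means more developmental defects relative to DMSO baseline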)
# Outline: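 Larvae scored by eye at 144 hpf for death, hatching and malformations after a day in clean Hanks'. Before that, daily-renewed exposure at 80 uM (0.4% DMSO, 26C) from roughly 6-8 hpf through 5 dpf, 4 embryos per chemical.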
# [5] = STM_H9_OrnithineISnorm_perc: Stemina devTOX quickPredict H9 human embryonic stem cell (hESC)-based Assay for Ornithine (ORN) Metabolite Biomarker, Normalized (AID 2283712; active means hit-call score of the fitted dose curve at least 0.9, where 1 is the maximum; inactive means score below 0.9;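 further: ornithine released into spent medium during last day measured by mass spectrometry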)
# Outline: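 Cells: undifferentiated H9 hESC. Dosing: 72 h, media replaced every 24 h. Sample: final 24-h conditioned media, 40% acetonitrile. Read: UPLC-HRMS ornithine area vs 13C standard, % DMSO control.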
# [6] = STM_H9_CystineISnorm_perc: Stemina devTOX quickPredict H9 human embryonic stem cell (hESC)-based Assay for Cystine (CYSS) Metabolite Biomarker, Normalized (AID 2283713; active means hit-call score of the fitted dose curve at least 0.9, where 1 is the maximum; inactive means score below 0.9)
# Outline: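 Secreted cystine was measured by UPLC-HRMS in H9 hESC medium after 72h compound exposure with 24-hourly replenishment. Values are standard-normalized areas relative to 0.1% DMSO.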
# [7] = CEETOX_H295R_MTT_cell_viability: Viability Assessment in the CeeTox HT-H295R MTT Assay (AID 2283718; active means hit-call score of the fitted dose curve at least 0.9, where 1 is the maximum; inactive means score below 0.9;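 on AC50: curve fitted both ways so AC50 may mark viability loss or gain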)
# Outline: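 MTT reduction (0.5 mg/ml, 4 h at 37 C; absorbance at 570 and 650 nm) gave viability as background-corrected percent change versus controls. H295R cells had 48 h forskolin (10 uM) prestimulation, then 48 h chemical exposure at 0.1% DMSO.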
# [8] = Tanguay_ZF_120hpf_ActivityScore_legacy: (Legacy) Oregon State University Tanguay Lab 120 Hour Post-fertilization zebrafish Assay Score for Activity (AID 2283742);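 on AC50: dechorionated Tropical 5D wild-type zebrafish embryos held singly per well; static exposure from 6 hpf until 120 hpf at 28 °C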
# Outline: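 Embryos are staged, enzymatically dechorionated at 4 hpf, placed individually at 6 hpf, then held in test chemical (0.64% DMSO) at 28C until 120 hpf. Mortality and malformations are scored by brightfield, with non-mortality endpoints skipped for dead embryos.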
# [9] = read-out: Cytochrome P450 (CYP24A1_1), CYP24A1 (gene 1591); experiment: LTEA_HepaRG_CYP24A1_1: Life Technologies and Expression Analysis (LTEA) Assay for Cytochrome P450 (CYP24A1_1) using HepaRG (AID 2283671; active means hit-call score of the fitted dose curve at least 0.9, where 1 is the maximum; inactive means score below 0.9); details: mRNA level, 48 h; actives raise or lower the signal
# Outline: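 In this test, gene induction or suppression of CYP24A1 in human HepaRG liver cells is measured by qRT-PCR after 48 h chemical treatment (eight concentrations, maximum 100 uM). Values are fitted bidirectionally relative to DMSO.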
structure (smiles),measurement,setting,value
CC(C)(c1cc(Br)c(O)c(Br)c1)c1cc(Br)c(O)c(Br)c1,AC50,[1],18.5 µM (active)
same,AC50,[2],14.7 µM (active)
same,outcome,[3],inactive
same,AC50,[4],4.24 µM (active)
same,outcome,[5],inactive
same,outcome,[6],inactive
same,outcome,[7],inactive
same,AC50,[8],1.99 µM (active)
CCCCCCCCCCCCO,outcome,[3],inactive
same,outcome,[9],inactive
same,AC50,[4],62.8 µM (active)
same,outcome,[8],inactive
Oc1ccccc1,AC50,[1],23.6 µM (active)
same,outcome,[1],inactive
same,outcome,[2],inactive
same,outcome,[3],inactive
same,outcome,[8],inactive
CCCCCc1ccc(N)cc1,AC50,[1],0.0637 µM (active)
same,AC50,[2],26.7 µM (active)
same,outcome,[3],inactive
same,AC50,[4],65.9 µM (active)
same,outcome,[7],inactive
same,outcome,[8],inactive
O=C(O)Cc1cc(I)c(Oc2ccc(O)c(I)c2)c(I)c1,AC50,[1],0.32 µM (active)
same,outcome,[2],inactive
same,outcome,[3],inactive
same,AC50,[4],0.101 µM (active)
same,AC50,[8],31.3 µM (active)
CC(C)(C)c1cc(/C=C2\SC(N)=NC2=O)cc(C(C)(C)C)c1O,AC50,[1],5.18 µM (active)
same,AC50,[2],8.58 µM (active)
same,outcome,[3],inactive
same,AC50,[4],4.17 µM (active)
same,outcome,[5],inactive
same,AC50,[6],5 µM (active)
same,outcome,[7],inactive
same,AC50,[8],47.2 µM (active)
Cc1cn([C@H]2C[C@H](N=[N+]=[N-])[C@@H](CO)O2)c(=O)[nH]c1=O,outcome,[3],inactive
same,outcome,[4],inactive
same,outcome,[5],inactive
same,AC50,[6],2.32 µM (active)
same,outcome,[8],inactive
CC[C@H](NC(=O)c1cc(F)ccc1NS(=O)(=O)c1cccc2cccnc12)c1ccccc1,outcome,[3],inactive
same,outcome,[4],inactive
same,outcome,[5],inactive
same,outcome,[6],inactive
same,outcome,[8],inactive
O=c1c(-c2ccc(O)cc2)coc2cc(O)cc(O)c12,AC50,[1],3.6 µM (active)
same,outcome,[3],inactive
same,AC50,[4],24.5 µM (active)
same,AC50,[5],48.8 µM (active)
same,AC50,[6],71.6 µM (active)
same,AC50,[7],28.7 µM (active)
same,AC50,[8],20 µM (active)
COc1cc(C(=O)NC2CCN(C)CC2)ccc1Nc1ncc2c(n1)N(C1CCCC1)CC(F)(F)C(=O)N2C,AC50,[1],40.7 µM (active)
same,AC50,[2],15.3 µM (active)
same,AC50,[3],36.1 µM (active)
same,AC50,[4],24.1 µM (active)
same,AC50,[5],0.0393 µM (active)
same,AC50,[6],0.0284 µM (active)
same,AC50,[8],40 µM (active)
Cc1occc1C(=O)Nc1ccc(C(=O)N2CCC(F)(F)/C(=C\C(=O)N3CCC(N4CCCCC4)CC3)c3ccccc32)cc1,outcome,[3],inactive
same,outcome,[9],inactive
same,outcome,[4],inactive
same,outcome,[8],inactive
O=C1c2ccccc2C(=O)N1CCc1noc(-c2ccc(CN3CCCCCC3)s2)n1,outcome,[3],inactive
same,outcome,[9],inactive
same,AC50,[4],20.2 µM (active)
same,outcome,[7],inactive
same,outcome,[8],inactive
CCCOC(=O)c1cc(O)c(O)c(O)c1,AC50,[1],0.772 µM (active)
same,AC50,[2],22.6 µM (active)
same,outcome,[3],inactive
same,outcome,[9],inactive
same,outcome,[8],inactive
OC12N=C(c3ccccc3)SC1Cc1cc(Cl)ccc12 (stereo not drawn),AC50,[1],13 µM (active)
same,AC50,[2],29.7 µM (active)
same,AC50,[3],14.9 µM (active)
same,outcome,[7],inactive
same,AC50,[8],32.7 µM (active)
CCN(Cc1cccc(S(=O)(=O)O)c1)c1ccc(C(=C2C=CC(=[N+](CC)Cc3cccc(S(=O)(=O)O)c3)C=C2)c2ccccc2S(=O)(=O)[O-])cc1,AC50,[1],19.2 µM (active)
same,AC50,[2],4.21 µM (active)
same,outcome,[3],inactive
same,outcome,[4],inactive
same,outcome,[8],inactive
CC/C(=C(/CC)c1ccc(O)cc1)c1ccc(O)cc1,AC50,[1],5.22 µM (active)
same,AC50,[2],8.59 µM (active)
same,AC50,[4],5.03 µM (active)
same,outcome,[5],inactive
same,outcome,[6],inactive
same,AC50,[7],24.4 µM (active)
same,AC50,[8],28.5 µM (active)
O=C(OCCCCCCOC(=O)c1ccccc1)c1ccccc1,outcome,[3],inactive
same,AC50,[4],12.9 µM (active)
same,outcome,[8],inactive
COCC(C)OCC(C)OCC(C)O (stereo not drawn),outcome,[3],inactive
same,outcome,[8],inactive
OCCO,outcome,[3],inactive
same,outcome,[5],inactive
same,outcome,[6],inactive
same,outcome,[8],inactive
c1ccc2ccccc2c1,outcome,[3],inactive
same,outcome,[8],inactive
CCCCCCCCCCCC[N+](C)(C)C,outcome,[3],inactive
same,AC50,[5],7.79 µM (active)
same,AC50,[6],1.6 µM (active)
same,outcome,[7],inactive
same,outcome,[8],inactive
Cc1cc2c(cc1C(F)(F)F)N(C(=O)Nc1ccc(Oc3cccnc3C)nc1)CC2,outcome,[3],inactive
same,outcome,[7],inactive
same,outcome,[8],inactive
Cc1cccc2ccccc12,outcome,[3],inactive
same,outcome,[8],inactive
CCO[Si](CCCNC(N)=O)(OCC)OCC,outcome,[3],inactive
same,outcome,[8],inactive
Cc1cc(F)ccc1-c1cc(N2CC[C@@H](O)[C@H]2CO)ncc1N(C)C(=O)C(C)(C)c1cc(C(F)(F)F)cc(C(F)(F)F)c1,outcome,[3],inactive
same,AC50,[4],4.05 µM (active)
same,outcome,[8],inactive
O=C=NCCCCCCN=C=O,AC50,[5],0.0164 µM (active)
same,outcome,[6],inactive
same,outcome,[8],inactive
CCCCCCCCN(C)CCCCCCCC,outcome,[3],inactive
same,outcome,[5],inactive
same,outcome,[6],inactive
same,outcome,[7],inactive
same,outcome,[8],inactive
CC(O)CC(C)(C)O (stereo not drawn),outcome,[4],inactive
same,outcome,[8],inactive
O=c1ccc2ccccc2o1,outcome,[3],inactive
same,outcome,[4],inactive
same,outcome,[8],inactive
CCCCCCCC[Si](OCC)(OCC)OCC,outcome,[3],inactive
same,outcome,[4],inactive
same,outcome,[7],inactive
same,outcome,[8],inactive
CN(C)C(=O)C1(N2CCCCC2)CCN(CC[C@@]2(c3ccc(Cl)c(Cl)c3)CN(C(=O)c3ccccc3)CCO2)CC1,AC50,[4],15 µM (active)
same,AC50,[5],8.19 µM (active)
same,outcome,[6],inactive
same,AC50,[8],16.2 µM (active)
